# Structures can show the parent of a compound that is named as a salt.
# Legend:
# Details in all cases: incubation time: 27 h, anaerobic, 37 °C;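 for the amine columns active = adjusted P below 0.05 in both replicates with a change the same way and a mean fold change under 0.8 or over 1.25; inactive = the rest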
# [1] = system: Clostridium sporogenes DSM 1664; assay: growth (OD595) fold change vs plate DMSO controls (fold change (ratio)); higher = more growth
# Outline: (§1)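 Growth is calculated as fold change against the median of the DMSO control wells on each plate. Readings at 595 nm from anaerobic mGAM cultures (96-well, 27 h, 37 °C) were blank-subtracted, background-corrected with 20 µM compound solutions in water, and converted to OD by a calibration factor of 5. Fold changes above 1.5 were recorded as NA, and results are means of 2 biological replicates.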
# [2] = system: Escherichia coli IAI1; assay: as above
# Outline: as §1
# [3] = system: Klebsiella aerogenes DSM 30053; assay: as above
# Outline: as §1
# [4] = system: Ruminococcus gnavus DSM 108212; assay: as above
# Outline: as §1
# [5] = system: Klebsiella aerogenes DSM 30053; assay: fold change of Histamine concentration vs plate DMSO controls (fold change (ratio)); higher = more amine produced, active = hit call of the paper (significant change in both replicates, either direction)
# Outline: (§2)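 Extracts of whole anaerobic mGAM cultures were analysed for amines by LC–triple-quadrupole MS with dynamic MRM and external calibration curves, with drift corrected within batch. Four gut strains were grown at 37 °C for 27 h in 80 µL wells with compounds at 20 µM final, sweeteners at 50 µM final. Each value expresses fold change over plate DMSO controls. The average of 2 biological replicates is shown.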
# [6] = system: Clostridium sporogenes DSM 1664; assay: fold change of Tryptamine concentration vs plate DMSO controls (fold change (ratio)); higher = more amine produced, active = hit call of the paper (significant change in both replicates, either direction)
# Outline: as §2
# [7] = system: Ruminococcus gnavus DSM 108212; assay: as above
# Outline: as §2
# [8] = system: Escherichia coli IAI1; assay: fold change of Putrescine concentration vs plate DMSO controls (fold change (ratio)); higher = more amine produced, active = hit call of the paper (significant change in both replicates, either direction)
# Outline: as §2
# [9] = system: Klebsiella aerogenes DSM 30053; assay: as above
# Outline: as §2
# [10] = system: Escherichia coli IAI1; assay: fold change of Cadaverine concentration vs plate DMSO controls (fold change (ratio)); higher = more amine produced, active = hit call of the paper (significant change in both replicates, either direction)
# Outline: as §2
# [11] = system: Klebsiella aerogenes DSM 30053; assay: as above
# Outline: as §2
# [12] = system: Ruminococcus gnavus DSM 108212; assay: fold change of 2-Phenylethylamine concentration vs plate DMSO controls (fold change (ratio)); higher = more amine produced, active = hit call of the paper (significant change in both replicates, either direction)
# Outline: as §2
SMILES,growth [1],growth [2],growth [3],growth [4],fold change of Histamine concentration [5],fold change of Tryptamine concentration [6],fold change of Tryptamine concentration [7],fold change of Putrescine concentration [8],fold change of Putrescine concentration [9],fold change of Cadaverine concentration [10],fold change of Cadaverine concentration [11],fold change of 2-Phenylethylamine concentration [12]
C[C@@H](NCCCc1cccc(C(F)(F)F)c1)c1cccc2ccccc12 [Cinacalcet hydrochloride] (20 µM),0.918,1.02,1.03,1.2,0.977 (inactive),0.995 (inactive),0.807 (inactive),1.11 (inactive),1.01 (inactive),0.693 (inactive),0.999 (inactive),0.946 (inactive)
CN1CCCN(C(c2ccccc2)c2ccc(Cl)cc2)CC1 (centres undefined) [Homochlorcyclizine dihydrochloride] (20 µM),1.12,0.99,1,0.861,0.994 (inactive),0.989 (inactive),0.918 (inactive),1.03 (inactive),1.01 (inactive),0.885 (inactive),1.01 (inactive),0.983 (inactive)
CCCCOc1ccc(C(=O)CCN2CCCCC2)cc1 [Dyclonine hydrochloride] (20 µM),1.17,0.992,0.966,1.22,1 (inactive),0.989 (inactive),0.947 (inactive),0.989 (inactive),0.995 (inactive),0.995 (inactive),0.984 (inactive),0.936 (inactive)
C[C@@H]1C[C@H]2[C@@H]3C[C@H](F)C4=CC(=O)C=C[C@]4(C)[C@@]3(F)[C@@H](O)C[C@]2(C)[C@@]1(O)C(=O)CO [Flumethasone] (20 µM),1.02,1,1.01,1.2,0.997 (inactive),0.979 (inactive),1.01 (inactive),0.991 (inactive),0.989 (inactive),1.04 (inactive),0.991 (inactive),0.972 (inactive)
CN1CCC(=C2c3ccccc3CC(=O)c3sccc32)CC1 [Ketotifen fumarate] (20 µM),1,0.988,1.07,1,0.935 (inactive),1.02 (inactive),0.991 (inactive),0.966 (inactive),0.996 (inactive),1.01 (inactive),1.01 (inactive),0.968 (inactive)
CC1(C)S[C@@H]2[C@H](NC(=O)[C@H](NC(=O)N3CCNC3=O)c3ccccc3)C(=O)N2[C@H]1C(=O)O [Azlocillin sodium salt] (20 µM),0,0.726,1.16,0,0.875 (inactive),0.0279 (active),0.0374 (active),0.965 (inactive),1.07 (inactive),1.87 (active),1.02 (inactive),0.0385 (active)
O=C(O)CCC(=O)c1ccc(-c2ccccc2)cc1 [Fenbufen] (20 µM),1.02,1.02,0.996,0.921,0.97 (inactive),0.991 (inactive),1.04 (inactive),1.04 (inactive),0.989 (inactive),0.969 (inactive),0.998 (inactive),1.06 (inactive)
NNCCc1ccccc1 [Phenelzine sulfate] (20 µM),0.965,0.99,1.02,1.01,1.05 (inactive),0.921 (inactive),0.995 (inactive),1.12 (inactive),0.977 (inactive),1.04 (inactive),1.03 (inactive),0.911 (inactive)
O=C(O)CNC(=O)c1ccccc1 [Hippuric acid] (20 µM),1.12,1.02,1.02,1.05,1.03 (inactive),1.05 (inactive),1.08 (inactive),0.979 (inactive),0.997 (inactive),0.94 (inactive),1.01 (inactive),1.09 (inactive)
CC(C)(C)NCC(O)CSc1nc(-c2ccc(C(N)=O)s2)cs1 (centres undefined) [Arotinolol hydrochloride] (20 µM),1.07,1.02,1.02,1.01,1.01 (inactive),1.01 (inactive),1.05 (inactive),0.978 (inactive),1 (inactive),0.928 (inactive),0.989 (inactive),1.1 (inactive)
COc1ccc(-c2cc(=O)c3c(O)cc(O[C@@H]4O[C@H](CO[C@@H]5O[C@@H](C)[C@H](O)[C@@H](O)[C@H]5O)[C@@H](O)[C@H](O)[C@H]4O)cc3o2)cc1O [Diosmin] (20 µM),1.12,0.976,1.01,1.1,0.924 (inactive),0.985 (inactive),0.97 (inactive),0.961 (inactive),0.992 (inactive),0.971 (inactive),1.02 (inactive),1 (inactive)
OC[C@H]1O[C@@H](O[C@@H]2[C@@H](CO)OC(O)(CO)[C@H]2O)[C@H](O)[C@@H](O)[C@H]1O (mixture of isomers) [Lactulose] (50 µM),1.06,0.906,1.01,0.977,1.01 (inactive),0.98 (inactive),1 (inactive),0.955 (inactive),1.02 (inactive),1.05 (inactive),0.994 (inactive),0.98 (inactive)
N=C(N=C(N)N)N1CCOCC1 [Moroxidine hydrochloride] (20 µM),0.931,1.05,1,1.39,1.11 (inactive),0.987 (inactive),1.18 (inactive),0.989 (inactive),1.06 (inactive),0.916 (inactive),1.09 (inactive),1.34 (active)
C[C@H](O)C(=O)Nc1c(I)c(C(=O)NC(CO)CO)c(I)c(C(=O)NC(CO)CO)c1I [Iopamidol] (20 µM),1.2,1.02,1.05,1.25,1.04 (inactive),1.03 (inactive),1.07 (inactive),0.979 (inactive),0.995 (inactive),0.999 (inactive),1.01 (inactive),1.05 (inactive)
CO[C@@]1(NC(=O)CSCC#N)C(=O)N2C(C(=O)O)=C(CSc3nnnn3C)CS[C@@H]21 [Cefmetazole sodium salt] (20 µM),0,0.0115,1.16,,1.12 (inactive),0.0521 (active),0.978 (inactive),0.284 (active),1.05 (inactive),0.941 (inactive),1.03 (inactive),1.13 (inactive)
CN(C)CCC(c1ccccc1)c1ccccn1 (centres undefined) [Pheniramine maleate] (20 µM),1.03,0.982,0.985,0.784,1.02 (inactive),0.954 (inactive),0.877 (inactive),0.896 (inactive),1.01 (inactive),1.27 (active),0.986 (inactive),0.798 (inactive)
C1N2CN3CN1CN(C2)C3 [Methenamine] (20 µM),0.885,0.986,1.02,1.16,0.978 (inactive),1.05 (inactive),1.04 (inactive),1.01 (inactive),0.982 (inactive),1 (inactive),0.993 (inactive),1.03 (inactive)
CO[C@@]12[C@H](COC(N)=O)C3=C(C(=O)C(C)=C(N)C3=O)N1C[C@@H]1N[C@@H]12 [Mitomycin C] (20 µM),0.678,0.0414,0.824,0.291,1.15 (inactive),0.394 (active),0.153 (active),0.663 (inactive),0.968 (inactive),0.306 (active),0.995 (inactive),0.15 (active)
Cn1c(=O)c2c(ncn2CC(O)CO)n(C)c1=O (centres undefined) [Diprophylline] (20 µM),0.915,1.02,0.992,0.783,1.03 (inactive),0.964 (inactive),0.971 (inactive),1.02 (inactive),1.01 (inactive),0.98 (inactive),1 (inactive),0.99 (inactive)
Cc1c(O)c(=O)ccn1C [Deferiprone] (20 µM),1,0.999,1.04,1.06,1.03 (inactive),1.05 (inactive),1.02 (inactive),1 (inactive),1.01 (inactive),1.03 (inactive),0.999 (inactive),1 (inactive)
CC(C)(c1cc(Br)c(O)c(Br)c1)c1cc(Br)c(O)c(Br)c1 (20 µM),0,1.04,1.05,,0.929 (inactive),0.0166 (active),0.366 (active),0.967 (inactive),1.01 (inactive),0.996 (inactive),1.04 (inactive),0.404 (inactive)
COc1cccc(OC)c1C(=O)N[C@@H]1C(=O)N2[C@@H]1SC(C)(C)[C@@H]2C(=O)O [Methicillin sodium] (20 µM),0.569,1.14,0.978,,1.05 (inactive),0.196 (active),0.608 (active),1.24 (inactive),1 (inactive),0.875 (inactive),0.969 (inactive),0.721 (inactive)
COC(=O)C1=C(C)NC(C)=C(C(=O)OCC(C)C)C1c1ccccc1[N+](=O)[O-] (centres undefined) [Nisoldipine] (20 µM),0.851,1.13,1.02,0.871,0.949 (inactive),1.06 (inactive),0.899 (inactive),1.1 (inactive),1 (inactive),0.981 (inactive),1.01 (inactive),0.898 (inactive)
O=C1C(=O)c2ccccc2C(O)=C1C1CCC(c2ccc(Cl)cc2)CC1 (centres undefined) [Atovaquone] (20 µM),1.24,1.02,1.07,,1.01 (inactive),0.793 (inactive),0.753 (active),0.973 (inactive),1.03 (inactive),0.989 (inactive),1 (inactive),0.747 (active)
